From PubChem BioAssay (NCATS)
Records with an inconclusive call do not appear. Where a call stands in place of a potency, no number is given. Some structures have more than one record in an assay (separate samples or runs), and their calls can disagree. Activity calls are given as the source filed them. Calls come from the whole dose curve.

Each molecule was assayed against Vitamin D3 receptor (Homo sapiens) (UniProt P11473) (assay: qHTS assay for small molecule antagonists of vitamin D receptor signaling (AID 588541)). Conditions: HEK293T VDR-UAS-bla, beta-lactamase ratio, antagonist mode; series mostly up to 76.7 µM.
Vitamin D3 receptor (Homo sapiens), sequence (P11473 whole entry, looked up): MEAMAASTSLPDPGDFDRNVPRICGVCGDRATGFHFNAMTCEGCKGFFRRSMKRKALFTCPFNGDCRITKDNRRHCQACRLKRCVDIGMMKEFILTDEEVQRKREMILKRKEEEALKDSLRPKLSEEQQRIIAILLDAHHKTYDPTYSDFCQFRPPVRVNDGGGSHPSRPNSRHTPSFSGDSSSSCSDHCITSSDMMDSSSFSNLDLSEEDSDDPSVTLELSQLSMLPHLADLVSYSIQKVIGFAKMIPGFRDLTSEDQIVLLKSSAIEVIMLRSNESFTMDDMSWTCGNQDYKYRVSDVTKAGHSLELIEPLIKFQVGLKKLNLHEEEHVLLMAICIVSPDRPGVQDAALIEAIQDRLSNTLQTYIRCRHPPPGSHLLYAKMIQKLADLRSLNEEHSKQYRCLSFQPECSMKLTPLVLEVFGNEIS
Description: NIH Chemical Genomics Center [NCGC]
U.S. Environmental Protection Agency [EPA]
National Institutes of Environmental Health Sciences [NIEHS]
National Toxicology Program [NTP]
The Vitamin D receptor (VDR) is a member of nuclear hormone receptor superfamily and it plays a critical role in calcium homeostasis and bone metabolism. It plays a role in inducing cell differentiation, inhibiting cell growth and in thrombogenicity. So, VDR that mediates these effects represents a pharmacological target in prevention and treatment of hyperproliferative malignancies, such as cancer and psoriasis, cardiovascular, immunological, inflammatory and renal diseases etc.
NCGC Assay Protocol Summary
Using a beta-lactamase reporter-gene under control of Vitamin D receptor (VDR) response element, a cell-based assay [GeneBLAzer (VDR -UAS-bla assay developed by Invitrogen] was used to measure VDR ligands signaling. GeneBLAzer VDR -UAS-bla HEK293T cells were used with assay medium containing 2% charcoal-stripped FBS. The assay was performed in clear bottom black Greiner 1536-well plates. Library compounds were measured for their ability to inhibit the reporter gene activity. Compounds were screened in a titration series in 1536-well format. The fluorescence intensity (405 nm excitation, 460/530 nm emission) was measured using an EnVision plate reader. Data was normalized relative to 1-alpha,25-Dihydroxy vitaminD3 control (50 nM, 100%) and DMSO only wells (basal, 0%). Concentration-response titration points for each compound were fitted to the Hill equation yielding concentrations of half-maximal inhibition (IC50) and maximal response (efficacy) values.
qHTS protocol for VDR beta-lactamase assay in antagonist mode
[Step] [Parameter] [Value] [Description]
1. Reagent; 5 uL; 2000 cells/well
2. Incubation; 37 C for 5 hrs
4. Controls (DMSO); 23 nL,
5. Agonist (Stimulator); 1uL; 1-alpha,25-Dihydroxy vitaminD3 at 50 nM and 3 nM final concentrations
6. Incubation; 37 C for 16 hrs
7. Detection reagent; 1 uL of CCF4-dye
8. Incubation; RT for 2 hrs
9. Detection; Fluorescence; Envision plate reader
In the case of `O=C(CCl)c1ccccc1`, the Potency is reported as 35.5 µM (active) and inactive.
In the case of `COC(=O)c1ccccc1CS(=O)(=O)NC(=O)Nc1nc(OC)cc(OC)n1`, the Potency is reported as “inactive”.
For `CCNS(=O)(=O)C(F)(F)C(F)(F)C(F)(F)C(F)(F)C(F)(F)C(F)(F)C(F)(F)C(F)(F)F`, the Potency was “inactive”.
For `Nc1ccc([N+](=O)[O-])cc1Cl`, the Potency was “inactive”.
`Clc1ccc(-c2cc(Cl)c(Cl)cc2Cl)cc1Cl` was tested, and the Potency was “inactive”.
In the case of `Clc1ccc(C2(Cn3cncn3)CC(Br)CO2)c(Cl)c1` (stereo not given), the Potency is reported as “inactive”.
With `CN/C(=N\[N+](=O)[O-])NCc1cnc(Cl)s1` the Potency was “inactive”.
For `Cc1cc(C2CC2)nc(Nc2ccccc2)n1`, the Potency was “inactive”.
With `CCOS(=O)(=O)OCC` the Potency was “inactive”.
`CN(C)P(=O)(N(C)C)N(C)C` was tested, and the Potency was “inactive”.
With `CC(C)(C)C(O)/C(=C\c1ccc(Cl)cc1Cl)n1cncn1` (stereo not given) the Potency was “inactive”.
With `C#CCO` the Potency was “inactive”.
`Cc1cc(Cl)ccc1N=CN(C)C` was tested, and the Potency was “inactive”.
With `CCOP(=S)(OCC)SCCl` the Potency was “inactive”.
In the case of `CCCCCCCCCCCCCCC(Br)C(=O)O` (stereo not given), the Potency is reported as “inactive”.
For `O=CNC(N1CCN(C(NC=O)C(Cl)(Cl)Cl)CC1)C(Cl)(Cl)Cl` (stereo not given), the Potency was “inactive”.
For `CCOP(=S)(Oc1cnc(C(C)(C)C)nc1)OC(C)C` (stereo not given), the Potency was “inactive”.
For `C[Si](Cn1cncn1)(c1ccc(F)cc1)c1ccc(F)cc1`, the Potency was “inactive”.
With `Nc1cnn(-c2ccccc2)c(=O)c1Cl` the Potency was “inactive”.
`O=[As](O)(O)O` was tested, and the Potency was “inactive”.
With `COc1ccc(C(O)(c2cncnc2)C2CC2)cc1` (stereo not given) the Potency was “inactive”.
`S=C([S-])NCCNC(=S)[S-].[Zn+2]` was tested, and the Potency was “inactive”.
`COc1nc(C)nc(NC(=O)NS(=O)(=O)c2ccccc2CCC(F)(F)F)n1` was tested, and the Potency was “inactive”.
In the case of `CC1(C)CON(Cc2ccccc2Cl)C1=O`, the Potency is reported as “inactive”.
In the case of `COc1ccc(O)c(C(C)(C)C)c1`, the Potency is reported as “inactive”.
With `CC(C)(C#N)N=NC(C)(C)C#N` the Potency was “inactive”.
`COP(=O)(OC)Oc1nc(Cl)c(Cl)cc1Cl` was tested, and the Potency was “inactive”.
`CC(C)N(C(=O)SCC(Cl)=C(Cl)Cl)C(C)C` was tested, and the Potency was “inactive”.
For `CCC(C)(C)c1cc(-n2nc3ccccc3n2)c(O)c(C(C)(C)CC)c1`, the Potency was “inactive”.
For `C=CCC1=C(C)[C@@H](OC(=O)[C@@H]2[C@@H](C=C(C)C)C2(C)C)CC1=O`, the Potency was “inactive”.
With `c1ccc2c(c1)oc1ccccc12` the Potency was “inactive”.
In the case of `N#CC(Cl)Cl`, the Potency is reported as “inactive”.
In the case of `CCSC(C)CC1CC(=O)C(/C(CC)=N/OC/C=C/Cl)=C(O)C1` (stereo not given), the Potency is reported as “inactive”.
For `CCNC(=O)NC(=O)/C(C#N)=N/OC`, the Potency was “inactive”.
For `CCOP(=S)(OCC)Oc1ccc(S(C)=O)cc1` (stereo not given), the Potency was “inactive”.
`COC(=O)/C=C(\C)OP(=O)(OC)OC` was tested, and the Potency was “inactive”.
In the case of `CCOC(=O)C(Cl)Cc1cc(-n2nc(C)n(C(F)F)c2=O)c(F)cc1Cl` (stereo not given), the Potency is reported as “inactive”.
In the case of `CNC(=O)Oc1cccc2c1OC(C)(C)C2O` (stereo not given), the Potency is reported as “inactive”.
`CC(C1CC1)C(O)(Cn1cncn1)c1ccc(Cl)cc1` (stereo not given) was tested, and the Potency was “inactive”.
With `Cc1cc(C)nc(Nc2ccccc2)n1` the Potency was “inactive”.
